Some test systems named below: DU-145 prostate; K-562 leukemia; MDA-MB-231 breast; RXF 393 renal; SF-268 CNS; SF-539 CNS; UACC-257 melanoma; M14 melanoma; HCT-15 colon; HT29 colon; SNB-75 CNS; SNB-19 CNS; U251 CNS; PC-3 prostate; SK-MEL-5 melanoma; UACC-62 melanoma; LOX IMVI melanoma; SK-MEL-28 melanoma; MALME-3M melanoma; SF-295 CNS.
What all share (experiment): NCI-60 one-dose screen, 48 h (100 = growth as untreated, 0 = no growth, -100 = all killed)
Common to all, as to settings: 10 µM unless noted

The record followed here is PubChem BioAssay (NCI).

Each structure is given as a SMILES string. Compounds without any hit were thinned out: in the full panel of roughly 83,000, 20% have a hit.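 A percent growth of 40 corresponds to 60% growth inhibition; 0 means no net growth; -100 means all cells died. Active threshold: below 10.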 Unmarked numbers belong to inactive results. Calls of active or inactive are those of the source.

With `N[C@@H](CO)C(=O)O`, the growth in the experiment on DU-145 prostate is 101%; with K-562 leukemia it was 110%; in the experiment with MDA-MB-231 breast it was 93.4%; with RXF 393 renal, 108%; in the experiment with SF-268 CNS it was 95.1%; in the experiment on SF-539 CNS it was 113%. Also, the growth is 104% in the experiment on UACC-257 melanoma; 107% in the experiment with M14 melanoma; 109% with HCT-15 colon; 109% with HT29 colon; 93.3% with SNB-75 CNS; 105% with SNB-19 CNS. The growth was 102% in the experiment on U251 CNS; 96.8% in the experiment on PC-3 prostate; 104% in the experiment on SK-MEL-5 melanoma; 91.9% in the experiment with UACC-62 melanoma; 130% with LOX IMVI melanoma; 107% in the experiment on SK-MEL-28 melanoma.

Consider `NC(N)=N/N=C\c1ccc(OCc2ccccc2)cc1`, for which the growth was 87.4% with DU-145 prostate; 36% in the experiment with K-562 leukemia; 91.5% in the experiment with MALME-3M melanoma; 66.1% in the experiment with MDA-MB-231 breast; -3.77% (active) in the experiment on RXF 393 renal; 99% with SF-295 CNS. Moreover, the growth in the experiment with SF-539 CNS is 87.7%; in the experiment on UACC-257 melanoma it was 90.4%; with M14 melanoma, 81.5%; in the experiment on HCT-15 colon, 35.7%; in the experiment on HT29 colon, 16.6%; in the experiment with SNB-75 CNS, 43.9%. In addition, the growth in the experiment on SNB-19 CNS is 70.9%; with U251 CNS, 45.7%; in the experiment on PC-3 prostate, 70.7%; with SK-MEL-5 melanoma it was -13% (active); with UACC-62 melanoma, 78.2%; in the experiment with LOX IMVI melanoma, 59.6%. For the same compound, in the experiment on SK-MEL-28 melanoma, the growth was 87.8%.

`COc1ccc2c(c1)N(CCO)C1=C(C(=O)OC1)C2c1cccc(Br)c1` (stereo not drawn): the growth in the experiment with DU-145 prostate was -27.2% (active); in the experiment on K-562 leukemia, 13.6%; in the experiment on MDA-MB-231 breast it was -10.6% (active); in the experiment on RXF 393 renal, 44.4%; in the experiment on SF-268 CNS it was 25%; in the experiment on SF-295 CNS, -19.4% (active). The growth with SF-539 CNS was -6.97% (active); in the experiment on UACC-257 melanoma, 60%; with M14 melanoma, 8.81% (active); with HCT-15 colon, 7.92% (active); in the experiment with HT29 colon it was -9.38% (active); in the experiment on SNB-75 CNS, 29.2%. Besides, the growth in the experiment on SNB-19 CNS was 35.4%; with U251 CNS it was 14%; in the experiment on PC-3 prostate it was 26.2%; with SK-MEL-5 melanoma, 2.15% (active); in the experiment on UACC-62 melanoma it was 25%; with LOX IMVI melanoma, 22.2%. Further, the growth with SK-MEL-28 melanoma was 58.6%.

For `NCCCOc1cc2ccccc2cc1C(=O)NCCCOc1cc2ccccc2cc1C(=O)Nc1ccc(Cl)cc1O`, the growth in the experiment on DU-145 prostate is -21.3% (active); in the experiment on MALME-3M melanoma, -82.5% (active); with MDA-MB-231 breast, -87.9% (active); with RXF 393 renal, -96.5% (active); in the experiment with SF-268 CNS, -27.8% (active); with SF-539 CNS, -93.7% (active). Besides, the growth is -69.2% (active) in the experiment with UACC-257 melanoma; -74.6% (active) with M14 melanoma; -55.3% (active) in the experiment with HCT-15 colon; -68.2% (active) in the experiment with SNB-75 CNS; -65.9% (active) in the experiment with SNB-19 CNS; -86.1% (active) in the experiment on U251 CNS. In addition, the growth in the experiment on PC-3 prostate is -86.1% (active); in the experiment with SK-MEL-5 melanoma, -70% (active); in the experiment with UACC-62 melanoma, -88.6% (active); with LOX IMVI melanoma, -89.6% (active); with SK-MEL-28 melanoma, -89.2% (active).

`C=CCOc1c(Br)cc(Br)cc1Br`: the growth is 81.8% in the experiment with DU-145 prostate; 52.2% with K-562 leukemia; 44.6% in the experiment with MDA-MB-231 breast; 76.9% in the experiment with RXF 393 renal; 68.7% in the experiment with SF-268 CNS; 45.4% in the experiment with SF-539 CNS. Besides, the growth in the experiment on UACC-257 melanoma is 79%; in the experiment on M14 melanoma, 73.5%; in the experiment on HCT-15 colon it was 62.9%; in the experiment with HT29 colon, 104%; in the experiment on SNB-75 CNS, 60.7%; in the experiment on SNB-19 CNS it was 50.5%. Also, the growth is 46.8% with U251 CNS; 65.8% in the experiment with PC-3 prostate; 59% in the experiment on SK-MEL-5 melanoma; 37.2% in the experiment with UACC-62 melanoma; 64.4% in the experiment on LOX IMVI melanoma; 77.8% in the experiment on SK-MEL-28 melanoma.

Take `COc1cc(OC)cc(-c2n/c(=C\c3c(O)[nH]c4ccc(Cl)cc34)cc3c2=Nc2ccccc2-3)c1`: the growth was 18.4% in the experiment with DU-145 prostate; 28% with K-562 leukemia; 64.5% in the experiment on MDA-MB-231 breast; 76.8% with RXF 393 renal; 52.8% in the experiment on SF-268 CNS; 104% in the experiment on SF-539 CNS. For the same compound, the growth is 108% with UACC-257 melanoma; 86% with M14 melanoma; 84.2% in the experiment on HCT-15 colon; 15.6% in the experiment with HT29 colon; 79.5% with SNB-19 CNS; 17.6% in the experiment with U251 CNS. Besides, the growth is 69.3% with PC-3 prostate; 92.9% in the experiment with SK-MEL-5 melanoma; 104% with UACC-62 melanoma; 18.8% in the experiment with LOX IMVI melanoma; 109% in the experiment on SK-MEL-28 melanoma.

For the compound `CC1=C(O)C(=O)C(c2c(C)cc(C)c(Br)c2C)=C(O)C1=O`, the growth in the experiment with DU-145 prostate was 78.4%; in the experiment with K-562 leukemia, 48.8%; with MDA-MB-231 breast, 93.5%; in the experiment with RXF 393 renal, 28.9%; with SF-295 CNS, 52.6%; with SF-539 CNS, 65.2%. Further, the growth in the experiment on UACC-257 melanoma is 86.5%; with M14 melanoma, 70.2%; in the experiment on HCT-15 colon, 35.5%; with HT29 colon, 66.7%; in the experiment with SNB-75 CNS, 59.6%; in the experiment on SNB-19 CNS, 63.9%. In addition, the growth with U251 CNS was 65.8%; in the experiment on PC-3 prostate, 84.5%; with SK-MEL-5 melanoma, 57.4%; in the experiment with UACC-62 melanoma, 40.7%; in the experiment with LOX IMVI melanoma it was 35.7%; in the experiment on SK-MEL-28 melanoma it was 73.5%.

In the case of `CC(=O)N[C@@H](CCC(N)=O)C(=O)O`, the growth with DU-145 prostate was 112%; with K-562 leukemia it was 9.01% (active); with MDA-MB-231 breast, 87.2%; in the experiment on RXF 393 renal, 90%; in the experiment on SF-268 CNS, 108%; with SF-539 CNS, 113%. Besides, the growth was 97.4% in the experiment on UACC-257 melanoma; 93.4% in the experiment on M14 melanoma; 113% in the experiment with HCT-15 colon; 95.6% in the experiment with HT29 colon; 69.2% with SNB-75 CNS; 126% in the experiment on SNB-19 CNS. Besides, the growth with U251 CNS was 102%; in the experiment with PC-3 prostate it was 74.5%; with SK-MEL-5 melanoma it was 101%; in the experiment with UACC-62 melanoma it was 98.2%; with LOX IMVI melanoma it was 91.4%; in the experiment with SK-MEL-28 melanoma, 101%.

For the compound `Oc1ccc(CCCCCCc2ccc(O)cc2)cc1`, the growth with K-562 leukemia was 102%; in the experiment with MALME-3M melanoma, 92.8%; in the experiment on MDA-MB-231 breast, 65.3%; in the experiment with RXF 393 renal, 60.4%; in the experiment on SF-268 CNS, 65.2%; in the experiment on SF-295 CNS it was 65.1%. Besides, the growth is 42% in the experiment on SF-539 CNS; 91.4% with UACC-257 melanoma; 41.8% with M14 melanoma; 74.5% with HCT-15 colon; 83.6% with HT29 colon; 51.1% in the experiment on SNB-75 CNS. In addition, the growth with SNB-19 CNS is 112%; with U251 CNS, 54.7%; in the experiment on PC-3 prostate, 57.9%; in the experiment on SK-MEL-5 melanoma, 50.2%; with UACC-62 melanoma, 13.7%; with LOX IMVI melanoma it was 53.3%. The growth in the experiment on SK-MEL-28 melanoma was 104%.
